Bioassay records from PubChem BioAssay.
Casp6 inh: blocks human caspase-6 cleavage activity. 350,000 tested, 0.53% active. inhibition, % at 12.5 µM. purified caspase-6, Z-VEID-R110 cleavage fluorescence. AID 686996. P55212;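 active = mean inhibition across replicates at least about 35%, with every replicate also reaching that limit, limit read from the data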;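 also: 0% = median of neutral control wells and 100% = no fluorescence left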
Target sequence (P55212 24-179 limits assumed): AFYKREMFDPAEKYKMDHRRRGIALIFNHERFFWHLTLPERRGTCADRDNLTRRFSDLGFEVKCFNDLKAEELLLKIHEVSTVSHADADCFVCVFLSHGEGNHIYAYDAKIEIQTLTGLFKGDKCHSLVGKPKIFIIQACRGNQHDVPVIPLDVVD
Target sequence (P55212 194-293 limits assumed): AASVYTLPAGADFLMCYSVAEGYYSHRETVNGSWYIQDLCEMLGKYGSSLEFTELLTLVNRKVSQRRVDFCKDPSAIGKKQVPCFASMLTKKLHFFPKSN
SIRT5 block: inhibitors of human sirtuin-5 desuccinylase; 330,000 tested, 1.1% active; Purified SirT5, succinyl-peptide AMC, trypsin-coupled fluorescence; inhibition, % at 15 µM; in the data active = inhibition above about 15%
NSD2 HMT inh: inhibitors of human histone methyltransferase NSD2. O96028. NSD2 peptide methylation, AlphaScreen, 120 min. inhibition, % at 12.5 µM. 310,000 tested, 0.54% active; in the data active = inhibition above about 50%
UBC9 SUMO inh: inhibitors of human SUMOylation (UBC9); HTRF SUMOylation assay, SAE1/SAE2 + UBC9, in vitro; AID 2006; P63279; 290,000 tested, 0.36% active; inhibition, % at 35 µM; in the data active = inhibition above about 50%, passing the limit was not always enough
Target sequence (P63279 whole entry, looked up): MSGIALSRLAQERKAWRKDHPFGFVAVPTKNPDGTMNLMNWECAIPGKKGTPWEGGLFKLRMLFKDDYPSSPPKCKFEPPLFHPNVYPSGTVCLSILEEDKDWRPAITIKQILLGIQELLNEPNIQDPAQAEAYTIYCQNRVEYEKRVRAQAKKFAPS
Active calls of the source: *; nt = no result shown. A selection: hits, their analogues and other compounds. The true share with any hit is near 1.6%.

SMILES | Casp6 inh | SIRT5 block | NSD2 HMT inh | UBC9 SUMO inh
C[C@H](CO)N1C[C@H](C)[C@@H](CN(C)C(=O)Nc2ccc3c(c2)OCO3)Oc2ccc(NS(=O)(=O)c3cn(C)cn3)cc2CC1=O | 3 | 5 | nt | nt
O=C(C[C@H]1C=C[C@@H](NC(=O)Nc2ccc(C(F)(F)F)cc2)[C@@H](CO)O1)NCc1ccccn1 | 2 | -1 | nt | nt
CCOc1cc(/C=C2\C(=N)N3N=C(S(C)(=O)=O)SC3=NC2=O)ccc1OCCOc1cccc(OC)c1 | 45* | 17* | 2 | 11
Cc1cccc(NC(=O)/C(C#N)=C/c2cn(CC(=O)NCc3ccco3)c3ccccc23)c1C | nt | nt | 0 | 58*
COc1ccc(CN2C[C@H](O)COC[C@H]3O[C@H](CC(=O)N4CCc5ccccc5C4)CC[C@@H]32)cc1 | -4 | -2 | nt | nt
COc1ccc(NC(=O)c2cccnc2)cc1 | -1 | -3 | 0 | 16
Cc1ccc(S(=O)(=O)N(C)C[C@H]2Oc3ccc(NC(=O)Nc4c(C)noc4C)cc3CC(=O)N([C@H](C)CO)C[C@H]2C)cc1 | nt | -2 | nt | nt
Cc1noc(C)c1NC(=O)Nc1cccc2c1O[C@H](CN(C)Cc1ccc(-c3ccccc3)cc1)[C@@H](C)CN([C@@H](C)CO)C2=O | -1 | 1 | nt | nt
O=C(Nc1ccc(C(=O)O)cc1)/C(=C\c1ccco1)NC(=O)c1ccc(Br)o1 | nt | 6 | 6 | 5
O=C(Nc1ccccc1)N1CC(=O)N2[C@H](CO)[C@@H](c3ccc(C#CC4CCCCC4)cc3)[C@@H]2C1 | 1 | 16* | nt | nt
O=C(O)COn1c(-c2ccccc2)nc2ccc([N+](=O)[O-])cc21 | 43* | 12 | 3 | 15
CCCNC(=O)Nc1ccc2c(c1)C(=O)N(C)C[C@H](OC)[C@@H](C)CN(Cc1cccnc1)[C@H](C)CO2 | -2 | 2 | nt | nt
CN(C)c1ccc(N=Nc2nc3ccccc3n2C)cc1 | 3 | -2 | nt | -27
CCCCC[C@H](O)/C=C/C1C(=O)C=C[C@H]1C/C=C\CCCC(=O)OC (some centres not stated) | 53* | 5 | nt | nt
C[C@@H]1CN([C@H](C)CO)C(=O)c2cccc(NC(=O)Nc3ccccc3)c2O[C@@H]1CN(C)Cc1ccc(-c2ccccc2)cc1 | nt | 1 | nt | nt
CCOc1ccc(/C=C2\SC(=S)NC2=O)cc1OC | 10 | 3 | 3 | 16
C[C@@H]1CCCCO[C@H](CN(C)C(=O)Nc2ccc(F)cc2)[C@@H](C)CN([C@@H](C)CO)C(=O)c2cc(NS(=O)(=O)c3cccs3)ccc2O1 | 0 | nt | nt | nt
O=C(O)C(O)Cc1c[nH]c2ccccc12 (configuration not stated) | -3 | -3 | nt | 6
C[C@@H]1CN([C@H](C)CO)C(=O)c2ccccc2-c2ccccc2CO[C@@H]1CN(C)Cc1ccc(Cl)c(Cl)c1 | 1 | 2 | nt | nt
CCN(CC)S(=O)(=O)c1cccc(C(=O)N/N=C/c2ccc(O)c(O)c2O)c1 | nt | nt | 10 | 50*
C=C1c2cccc(O)c2C(O)=C2C(=O)[C@]3(O)C(O)=C(C(N)=O)C(=O)[C@@H](N(C)C)[C@@H]3[C@@H](O)[C@H]12 | 94* | nt | nt | 93*
O=C(NN1C(=O)/C(=C/c2ccc(O)c(O)c2)SC1=S)c1ccccc1 | 45* | 10 | nt | 24
COc1ccc(CN2C[C@H](O)COC[C@@H]3O[C@H](CC(=O)N4CCc5ccccc5C4)CC[C@H]32)cc1 | -3 | 15* | nt | nt
COc1ccc(/C(C)=N/Nc2cccc(C(=O)O)c2)cc1OC | 0 | 3 | 4 | 16
Cc1onc(-c2ccccc2)c1C(=O)N(Cc1ccco1)Cc1cccs1 | 47* | 0 | 0 | -6
SMILES | Casp6 inh | SIRT5 block | NSD2 HMT inh | UBC9 SUMO inh
CSCCC(NC(=O)c1cccc(C)c1)C(=O)OCC(=O)N1CCOCC1 (configuration not stated) | nt | nt | -2 | nt
C[C@H]1CN([C@@H](C)CO)S(=O)(=O)c2ccc(-c3cncnc3)cc2O[C@H]1CN(C)Cc1ccc(Oc2ccccc2)cc1 | -3 | 27* | nt | nt
O=C(Nc1ccccc1)NN(C(=O)CCl)c1ccccc1 | 50* | 1 | 6 | 22
Cc1nnc(SCC(=O)NC2CCCCCC2)n1N | -16 | -8 | -1 | nt
Cc1ccc(S(=O)(=O)/N=C2\C=C(NS(=O)(=O)c3ccccc3)C(=O)c3ccccc32)c(C)c1 | 9 | 0 | 5 | nt
COC(=O)C(c1ccccc1)C1(O)CC(C)N(C)CC1C (configuration not stated) | -1 | 26* | 11 | 10
